High-throughput results from PubChem.
Rows were chosen to be rich in hits. Some 2.8% of all compounds tested hit in one or more screens of this group.
KDM5B inh – Primary screen for KDM5B Histone Demethylases FDH-coupled qHTS; actives 2.6% (n = 220,000); Potency, µM (doses to about 57.7 µM), actives largely listed as inhibitors; AID 1347165, 2019; KDM5B demethylase, FDH-coupled NADH fluorescence (FDH is formaldehyde dehydrogenase); Lysine-specific demethylase 5B (Homo sapiens), Q9UGL1; active = well fitted inhibition curve with a large enough effect; inconclusive = small, poorly fitted or top-dose-only effect; inactive = no such curve, though single readings can be large or run the other way; also: nearly all actives have a fitted effect of over 70% in size
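Measured: NADH fluorescence change, 30 min, RT. System: KDM5BΔAP 200 nM final, H3K4me3 peptide, α-KG, Fe(II), ascorbate, NAD⁺ plus FDH, pH 7.5 HEPES. Compounds: titrated, 10 min pre-incubation with enzyme.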
IP6K1 inhibitor – Primary qHTS assay for small molecule inhibitors of Inositol hexaphosphate kinase 1 (IP6K1); Inositol hexakisphosphate kinase 1 (Homo sapiens), Q92551; IP6K1 kinase, ADP-Glo luminescence, 2 h; active compounds read low; activity change, % (series mostly up to about 58 µM); actives 0.81% (n = 140,000); in the data active = activity change below about -25%
Target sequence (Q92551 whole entry, looked up): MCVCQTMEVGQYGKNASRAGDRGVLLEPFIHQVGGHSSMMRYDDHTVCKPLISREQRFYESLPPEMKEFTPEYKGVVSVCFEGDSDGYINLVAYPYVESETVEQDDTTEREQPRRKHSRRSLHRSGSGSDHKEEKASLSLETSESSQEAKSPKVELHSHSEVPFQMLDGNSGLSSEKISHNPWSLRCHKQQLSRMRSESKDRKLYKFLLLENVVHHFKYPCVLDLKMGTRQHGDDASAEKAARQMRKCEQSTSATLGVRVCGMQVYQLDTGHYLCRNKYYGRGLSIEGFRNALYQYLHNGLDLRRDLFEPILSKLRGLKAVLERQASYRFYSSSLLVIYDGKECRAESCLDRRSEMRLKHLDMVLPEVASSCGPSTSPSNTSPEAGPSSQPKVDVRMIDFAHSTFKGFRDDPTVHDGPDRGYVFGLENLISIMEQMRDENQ
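ADP-Glo luminescence measures ADP made by human IP6K1 during a 2 h RT reaction with ATP/IP6 (mix at 1.3 mM/130 uM); top library doses 57.5 and 19.1 uM final.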
Large screens that a line does not name were inactive.

O=C(c1ccc(C(F)(F)F)cc1)N1CCC(C(=O)N2CCC(N3Cc4cccn4C3=O)CC2)CC1	none (no result: KDM5B inh)
O=C(Cn1ccn2nc(-c3ccccc3)c(CO)c2c1=O)Nc1ccccc1C(F)(F)F	KDM5B inh 20µM
Cc1nc(C2CC23CCN(S(=O)(=O)c2cccnc2)CC3)no1 (configuration not stated)	none (no result: KDM5B inh)
COc1ccc(C(=O)N[C@@H]2CN(c3ncccn3)C[C@H]2CN(C)C)cc1OC	KDM5B inh 28µM
O=C(NCCNC(=O)c1cccc2cccnc12)c1cccc2cccnc12	none (no result: IP6K1 inhibitor)
Cc1cc2cc(-c3c(C)noc3C)nc(-c3ccc([S+](C)(=O)[O-])cc3)c2o1	KDM5B inh 35.5µM
Cc1nn(-c2ccccc2)c2c1C(C1CC1)N(CC1CN(C(=O)c3cccnc3)C1)C2=O (configuration not stated)	none (no result: KDM5B inh)
C#CCNC(=O)c1cc(-c2ccccc2OC)c2cnn(C)c2n1	KDM5B inh 89.1µM
N#CC(Cc1cccnc1)C(=O)Nc1ccccc1Cl (configuration not stated)	none (no result: IP6K1 inhibitor)
CC(C)CNC(=O)c1nc(-c2ccc(Cl)cc2)c2cnccn12	KDM5B inh inconclusive
Cc1nc(-c2ccc(F)cc2)n(CC(=O)NCc2ccc3c(c2)OCO3)c(=O)c1CCO	none
COc1ccccc1Nc1ccnc(N2CCC(C(=O)NCCc3ccc(F)cc3)CC2)n1	none (no result: KDM5B inh)
CN1[C@@H](CCC(=O)NCc2ccco2)CNC(=O)[C@H]2NCC[C@H]21	none
CCc1nc2c(c(-c3ccc(Cl)cc3)n1)CCN(CC1CC1)CC2	KDM5B inh 28µM
Cc1cc(C(=O)N2CCCC(C(=O)Nc3cccc(-c4cc5ccccc5[nH]4)c3)C2)nn1C (configuration not stated)	KDM5B inh 31.6µM
O=C(CCc1ccc(CC2CCN(Cc3c[nH]c4ccccc34)CC2)cc1)N1CCCC1	none (no result: KDM5B inh)
Cc1nc(CN2CC3(CCN(C)C3)c3cc(C(=O)NCc4ccccc4)ccc32)cs1 (configuration not stated)	KDM5B inh 35µM
CCn1c(CO)nnc1C1CC(NC(=O)c2sccc2N)C1 (configuration not stated)	KDM5B inh 11µM
COc1cccc(C(=O)N2CCN(c3nccc(Nc4ccccc4Cl)n3)CC2)c1	none (no result: KDM5B inh)
O=C(CCCc1nc2ccccc2s1)N1CCc2nc3cc(-c4ccccc4)[nH]n3c(=O)c2C1	KDM5B inh inconclusive
Cc1ccc(NC(=O)Cn2ccn3nc(-c4ccccc4)c(CO)c3c2=O)cc1	none
COCC(=O)NC1CCN(c2nc3ncccc3o2)CC1	KDM5B inh 31.6µM
CCn1c(=O)c2ccnn2c2ccc(C(=O)Nc3ccc(C)c(F)c3)cc21	KDM5B inh 8.9µM
Cc1cccc(C(=O)NCCS(=O)(=O)Cc2ccccc2)c1	none (no result: IP6K1 inhibitor)
COc1ccc(NC(=O)COc2ccc(Cl)cc2)c2cccnc12	none (no result: IP6K1 inhibitor)
Cc1cccc(OCCc2noc(C3CCCCN3C(=O)Nc3ccccc3)n2)c1 (configuration not stated)	none (no result: KDM5B inh)
O=C(NC1CCCCC1)N1Cc2[nH]cnc2C[C@H]1c1nc(-c2ccc3ccccc3c2)no1	KDM5B inh inconclusive
Cn1ncc2c(C(=O)NCc3cccs3)cc(-c3ccc(Cl)cc3Cl)nc21	none (no result: KDM5B inh)
O=C(NCCc1ccc(F)cc1)C1CCCN(Cc2cccc(-c3ccc(F)cc3F)c2)C1 (configuration not stated)	none (no result: KDM5B inh)
CN(C)C(=O)N1CCCC1C(=O)N1CCC(N2CCOCC2=O)CC1 (configuration not stated)	none (no result: KDM5B inh)
COc1cccc(-c2ncc3c(n2)OCCN(Cc2ccccc2)C3=O)c1	KDM5B inh 35µM
CN1CCOc2c(C(=O)NCc3cccnc3)cc(-c3ccc(N4CCOCC4)cc3)cc21	KDM5B inh inconclusive
C[S+](=O)([O-])c1ccc(-c2nnc3ccc(C(=O)NCc4cccc(Cl)c4)cn23)cc1	none (no result: KDM5B inh)
C#CCNC(=O)c1nc(-c2ccccc2)c2ccccn12	KDM5B inh 32µM
Fc1cc(F)cc(Cc2nc3nccc(-c4ccco4)n3n2)c1	KDM5B inh 25µM
CSCCNC(=O)C1CCCN1c1nccc(Nc2ccc(C)cc2)n1 (configuration not stated)	none (no result: KDM5B inh)
Cc1ccc(C(=O)N2CCN(Cc3ccccc3-c3cccnc3)CC2)cc1	none (no result: KDM5B inh)
O=C(NC1CCN(c2nccc(Nc3ccccc3Cl)n2)CC1)C1CC1	none (no result: KDM5B inh)
Cc1cc(=O)oc2c(C=O)c(O)ccc12	none (no result: KDM5B inh)
Cc1ccc(F)c(C(=O)N[C@H](C2CCNCC2)C2CC(O)C2)c1Cl (some centres not stated)	none
O=C(NCc1cccs1)c1nc(-c2ccc(F)cc2)c2ccccn12	KDM5B inh 28µM
COc1ccc(C(=O)NC2CCN(c3cc(-c4cccs4)[nH]n3)C2)cc1OC (configuration not stated)	KDM5B inh 11µM
CC(C)C[C@@H]1N[C@H](C(=O)N2CCOCC2)Cc2cn(Cc3cccnc3)c3cccc1c23	none
CC(C)NC(=O)[C@@H]1C[C@@H](NC(=O)c2ccon2)CN1Cc1cccnc1N	none
COc1ccccc1Nc1ccnc(N2CCC(C(=O)NCc3cccs3)CC2)n1	none (no result: KDM5B inh)
Cc1nn2c(c1-c1ccccc1C(N)=O)N(CCCc1ccccc1)CCC2	KDM5B inh 31.6µM
O=C(CCc1c[nH]c2ccccc12)Nc1ccc(F)c(F)c1	none (no result: IP6K1 inhibitor)
Cc1cccc(C)c1-c1nc(C(=O)NCc2ccc3c(c2)OCO3)n2ccccc12	KDM5B inh 28µM
CC(=O)N1CCN(Cc2nnc3cc(-c4nc(-c5ccccc5)no4)ccn23)CC1	KDM5B inh 6.3µM
Cc1ccc(NC(=O)c2cc3n(n2)CC(c2ccc4c(c2)OCO4)OC3)c(Cl)c1 (configuration not stated)	KDM5B inh inconclusive
CC(C)(Oc1nn(CC2CCOCC2)c2ccccc12)C(=O)NC1CCC(O)CC1 (configuration not stated)	KDM5B inh inconclusive
COc1cccc(-c2ccc(CN3CCCC(NC(=O)Nc4ccc(Cl)cc4)C3)cc2)c1 (configuration not stated)	none (no result: KDM5B inh)
Cn1c(=O)[nH]c(=O)c2c1nc(SCC(=O)OCc1ccccc1)n2Cc1ccccc1	none (no result: IP6K1 inhibitor)
C[C@@]12CO[C@H](c3ccccc3)C[C@@H]1C[C@H](N1CCN(Cc3ccnc4ccccc34)CC1)C2	none (no result: KDM5B inh)
Cc1cc(C)c(CNC(=O)c2cc(-c3cccnc3)cc3c2OCCN3C(C)C)c(=O)[nH]1	KDM5B inh inconclusive
COc1ccc(CCNC(=O)c2nc3sccn3c2-c2ccc(C(F)(F)F)cc2)cc1	none (no result: KDM5B inh)
COc1ccccc1C(=O)Nc1ccnn1C1CCN(c2cnccn2)CC1	KDM5B inh 28.2µM
CCOC(=O)[C@H]1C[C@]2(CCCCN(CCO)C2=O)N(C(=O)OCC(C)C)[C@H]1c1ccco1	none (no result: KDM5B inh)
COc1cccc(C(=O)Nc2ccc3c(c2)CN(Cc2cccc(OC)c2OC)C(=O)C(C)O3)c1 (configuration not stated)	KDM5B inh inconclusive
COc1ccccc1-c1nc(-c2c(C)noc2C)cc2cc(CN(C)C)oc12	KDM5B inh 35.5µM
O=C1NC2(CCCN(Cc3ccc(C(F)(F)F)cc3)C2)COc2ccccc21 (configuration not stated)	KDM5B inh 25µM
CN(C)c1ccc(C(=O)N2CCN(S(C)(=O)=O)[C@H](C(=O)N[C@H](Cc3c[nH]c4ccccc34)C(N)=O)C2)cc1	none
